Results filed as inconclusive are left out. Where a call stands in place of a potency, no number is given. Calls of active or inactive are those of the source. Calls follow the shape of the dose curve; as a rule, active = well fitted cell-killing curve with a large enough effect in the repeat runs; inconclusive = weak or mixed curves, or effect the other way; inactive = flat fitted curve, though single readings scatter.
Potency is read from the fitted curve at half-maximal effect.

The experiment in a line: qHTS assay to identify small molecule that activate the aryl hydrocarbon receptor (AhR) signaling pathway - cell viability counter screen (AID 743086). Also: nearly all actives have a fitted effect of over 45% in size. The following applies: HepG2-AhR-luc viability, CellTiter-Fluor, 24 h; series mostly up to 70.3 µM. The source says:
U.S. Tox21 Program National Center for Advancing Translational Sciences [NCATS] NIH Chemical Genomics Center [NCGC] U.S. Environmental Protection Agency [EPA] National Institutes of Environmental Health Sciences [NIEHS] National Toxicology Program [NTP] U.S. Food and Drug Administration [FDA] Tox21 Assay overview: The Aryl hydrocarbon Receptor (AhR), a member of the family of basic helix-loop-helix transcription factors, is crucial to adaptive responses to environmental changes. AhR mediates cellular responses to environmental pollutants such as aromatic hydrocarbons through induction of phase I and II enzymes but also interacts with other nuclear receptor signaling pathways A cell based HepG2-AhR-luc assay (HG2L7.5c1 cell line, developed by Dr. Michael S. Denison, University of California at Davis) was used to assess the activation of AhR. HepG2 (human hepatocellular carcinoma) cells were stably transfected with an Ah receptor-responsive firefly luciferase reporter gene plasmid containing 20 dioxin responsive elements and luciferase reporter gene. Increased luciferase activity can be used to identify the compounds that induce AhR activation. The cytotoxicity of the compounds screened against the HepG2-AhR-luc cell line was tested in parallel by measuring the cell viability using CellTiter-Fluor assay in the same wells.
Tox21 Assay Protocol Summary: 4000 cells in 5 uL/well were dispensed into white wall/solid bottom 1536-well plates using a Multidrop Combi (Thermo Fisher Scientific Inc., Waltham, MA) dispenser. After the assay plates were incubated at 37C for 5 h, 23 nL of compound or DMSO vehicle was transferred to the assay plates by a pintool station (Kalypsys, San Diego, CA). The plates were incubated at 37C for 24 hr. For cell viability measurement, 1 ul/well of CellTiter-Fluor reagent (Promega, Madison, WI) was added into the assay plates using a Flying Reagent Dispenser (FRD) (Aurora Discovery, CA),and then the assay plates were incubated at 37C for 30 min. The fluorescence intensity in the plates was measured using a ViewLux plate reader (PerkinElmer, Shelton, CT), followed by the addition of 4 uL of ONE-Glo Luciferase Assay reagent (Promega) using an FRD (Aurora Discovery). After the assay plates were incubated at room temperature for 30 min, luminescence intensity was measured using a ViewLux plate reader (Perkin Elmer).
Consider `C[n+]1cc2c3c(ccc2c2ccc4cc5c(cc4c21)OCO5)OCO3`, for which the Potency was 10.6 µM (active).

On to `CCCCCCCCCCCCCCCC[N+](C)(C)CCN(Cc1ccc(OC)cc1)c1ncccn1`, for which the Potency entry was “inactive”.

In the case of `O=[N+]([O-])c1ccccc1Nc1ccccc1`, the Potency result was “inactive”.

As to `Cc1cccc(S(=O)(=O)O)c1C`, the Potency result is “inactive”.

Turning to `C[C@H](CCC(=O)O)[C@H]1CC[C@H]2[C@@H]3CC[C@@H]4C[C@H](O)CC[C@]4(C)[C@H]3CC[C@]12C`, the Potency result is “inactive”.

As for `O=[N+]([O-])c1cc(Cl)c(Cl)c(Cl)c1Cl`, the Potency result was “inactive”.

As for `c1ccc(CSCc2ccccc2)cc1`, the Potency result is “inactive”.

For `C[n+]1ccn(Cc2ccccc2)c1`, the Potency result is “inactive”.

As for `CC(C)(C)C(=O)OCOC(=O)C1N2C(=O)CC2S(=O)(=O)C1(C)C` (stereo not given), the Potency result is “inactive”.

Consider `CCCCc1oc2ccc(NS(C)(=O)=O)cc2c1C(=O)c1ccc(OCCCN(CCCC)CCCC)cc1`, for which the Potency is 26.6 µM (active).

On to `CC(C)=CCOc1ccc(/C=C/C(=O)c2ccc(OCC=C(C)C)cc2OCC(=O)O)cc1`, for which the Potency entry was “inactive”.

For `CCOC(=O)/C=C(C)/C=C/C=C(C)/C=C/c1c(C)cc(OC)c(C)c1C`, the Potency entry is “inactive”.

In the case of `COC(=O)C1=C(C)NC(C)=C(C(=O)OCC(C)C)C1c1ccccc1[N+](=O)[O-]` (stereo not given), the Potency entry is “inactive”.

Regarding `CCN(Cc1cccnc1)C(=O)c1cccc(Cl)c1[C@]1(C)C(=O)N(Cc2ccc(OC)cc2OC)c2ccc(Cl)cc21`, the Potency is 11.4 µM (active).

Take `CCC(N)(CO)CO`: the Potency entry is “inactive”.

In the case of `CCc1oc2ccccc2c1C(=O)c1cc(Br)c(O)c(Br)c1`, the Potency entry is “inactive”.

Consider `O=C(c1ccc(O)cc1O)c1ccc(O)cc1O`, for which the Potency result is “inactive”.

Turning to `CC(=O)SC[C@@H](Cc1ccccc1)C(=O)NCC(=O)OCc1ccccc1`, the Potency result is “inactive”.

Consider `CCCCCCCCCCCC[N+](C)(C)CCCCCCCCCCCC`, for which the Potency was 48.6 µM (active).

Consider `CCOC(=O)O[C@]1(C(=O)OCCl)CC[C@H]2[C@@H]3CCC4=CC(=O)C=C[C@]4(C)[C@H]3[C@@H](O)C[C@@]21C`, for which the Potency entry is “inactive”.

Take `CC1=NC(C)OC1C` (stereo not given): the Potency entry is “inactive”.

Consider `COc1cccc(N)c1`, for which the Potency entry was “inactive”.

`C1CCCC1`: the Potency result was “inactive”.

For `COc1c(C)c2c(c(O)c1C/C=C(\C)CCC(=O)O)C(=O)OC2`, the Potency result was “inactive”.

On to `Oc1cccc2cc3cccc(O)c3c(O)c12`, for which the Potency entry was “inactive”.

With `O=C(Nc1cccc(C(F)(F)F)c1)c1cc(Br)cc(Br)c1O`, the Potency result is “inactive”.

Turning to `CN(C)c1ccc(C2(c3ccc(N(C)C)cc3)OC(=O)c3cc(N(C)C)ccc32)cc1`, the Potency entry is “inactive”.

Turning to `CCN(CC)CCNC(=O)c1c(C)[nH]c(/C=C2\C(=O)Nc3ccc(F)cc32)c1C`, the Potency is 11.9 µM (active).

`NC(=O)NS(=O)(=O)c1ccc(N)cc1`: the Potency result was “inactive”.

Turning to `Cc1cc(N)c(S(=O)(=O)O)cc1Cl`, the Potency entry was “inactive”.

For `NNC(=O)c1cccc(C(=O)NN)c1`, the Potency entry was “inactive”.

For the molecule `CCC(C)(C)C1CCCCC1OC(C)=O` (stereo not given), the Potency result is “inactive”.

Take `CCCCCCCCNC(C)C(O)c1ccc(SC(C)C)cc1` (stereo not given): the Potency was 23.7 µM (active).

For the molecule `ON=C1CCCC1`, the Potency result is “inactive”.

For the molecule `CCCC(C)c1ccccc1O` (stereo not given), the Potency result was “inactive”.

Turning to `C=CC(=O)OCC(CO)(COCC(COC(=O)C=C)(COC(=O)C=C)COC(=O)C=C)COC(=O)C=C`, the Potency is 6.04 µM (active).

As for `O=C(OCC1CO1)C1CCCCC1C(=O)OCC1CO1` (stereo not given), the Potency entry was “inactive”.

Consider `CNC(=O)c1ccccc1`, for which the Potency entry was “inactive”.

On to `CCCCC(CC)CN=C(N)NC(N)=NCCCCCCN=C(N)NC(N)=NCC(CC)CCCC` (stereo not given), for which the Potency is 21.1 µM (active).

On to `CC(C)n1nc(-c2cc3cc(O)ccc3[nH]2)c2c(N)ncnc21`, for which the Potency was 0.75 µM (active).

Source of the values: PubChem BioAssay (Tox21).
